This excerpt belongs to a sample that is enriched for hits.
KDM5B inh – inhibitors of human KDM5B histone demethylase; 2.6% of 220,000 active; Potency, µM (top dose mostly 57.7 µM), hits mostly inhibitors; KDM5B demethylase, FDH-coupled NADH fluorescence (FDH is formaldehyde dehydrogenase); active = well fitted inhibition curve with a large enough effect; note: nearly all actives have a fitted effect of over 70% in size
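Here, H3K4me3 peptide (12.5 µM in substrate mix) is demethylated by KDM5BΔAP, 200 nM final, after 10 min compound exposure. Formaldehyde product is coupled through FDH (0.25 U/mL in mix) to NADH fluorescence; 30-min ΔRFU feeds dose-response curves.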
Hits are given with their value; i = inactive.

SMILES	KDM5B inh
CC(=C/c1ccccc1)/C=N/NC(=S)NC1CCCCC1	i
CCc1nc2nccc(-c3ccc(Br)cc3)n2n1	16µM
CCOC(=O)N1CCC2(CC1)OC(=O)C(C)=C2C(=O)NCc1ccc(C)cc1	i
CC(C)c1ccc(OCC(=O)Nc2c(Cl)ccc3nsnc23)cc1	i
O=C(COC(=O)COc1ccccc1F)NC1CC1	i
Cc1ccc2c(CN3CCC(C)CC3)cc(=O)oc2c1	i
O=C(Cc1cccs1)N1CCSCC1	i
COCc1cn2c(=O)n(C)cc(-c3ccnc(OC)c3)c2n1	31.6µM
COCCNC(=O)c1nc(-c2ccc(Cl)cc2)c2ccccn12	35µM
CCC1=C(C(=O)OC)C(c2ccccc2C)N2C(CC(=O)NCC3CC3)=CSC2=N1 (stereo not given)	32µM
CCN1CCN(Cc2cc3ccc(C)cc3nc2-c2ccc(OC)c(OC)c2)CC1	i
COc1ccccc1-c1ccnc(N[C@H]2CO[C@H]3[C@@H]2OC[C@@H]3NS(=O)(=O)c2ccc(NC(C)=O)cc2)n1	i
COc1cccc(NC(=O)CCN2C(=O)C3CC=CCC3C2=O)c1 (stereo not given)	i
CN(Cc1ccc2c(c1)OCCO2)S(=O)(=O)c1cnn(C)c1	i
CC1CCCCC1NC1c2ccccc2-c2ccccc21 (stereo not given)	i
COc1cc(-c2cc(C(=O)O)c3cc(C)ccc3n2)ccc1O	i
Cc1ccc(C(=O)NCC(O)c2ccccc2)cc1 (stereo not given)	i
CN1C(=O)c2cccn2CC1CNS(=O)(=O)c1ccc(F)cc1 (stereo not given)	i
O=C(O)c1nccnc1C(=O)Nc1ccc(Cl)cc1Cl	i
COc1ccc(C(=O)N[C@@H]2C=C[C@@H](c3c(C)nn(-c4ccc(C(F)(F)F)cc4)c3C)C2)cc1	i
Cc1ccc(F)cc1S(=O)(=O)NC1CCN(c2ccc(=O)n(CC3CC3)n2)CC1	28.2µM
OCCO[C@@H]1COCC[C@H]1NC1CCN(c2ccc3c(c2)CCC3)CC1	i
CC(C)c1cc(C(=O)NCC2CCN(c3cnn(C)c(=O)c3)C2)n(C)n1 (stereo not given)	i
Cc1cc(C)c2nc(C)cc(Nc3ccc(C(=O)NCCO)cc3)c2c1	i
CCC(CC)C(=O)NC[C@H]1O[C@@H](CC(=O)N2CCN(c3ccccc3OC)CC2)[C@H](O)[C@@H]1O	i
SMILES	KDM5B inh
COc1cccc(NC(=O)Nc2cccc(-c3ccc(N4CCOCC4)nn3)c2)c1	i
O=C(Cc1cccs1)N1CCC(Oc2ccccc2)C1 (stereo not given)	i
O=C(Nc1cccc(F)c1)N1Cc2[nH]cnc2C[C@H]1c1nc(-c2ccc(F)c(Cl)c2)no1	i
Cc1oc2ccn(Cc3ccc(F)cc3)c(=O)c2c1C(=O)O	i
O=C(NCc1ccc(F)cc1)c1cc(C2CC2)nc2onc(C3CCCNC3)c12 (stereo not given)	i
Oc1ccc(Cl)cc1C=NCc1ccccc1F	i
Cc1ccc(C(=O)N(CCC(N)=O)c2ccc(F)cc2)cc1	i
CC(=O)NCC(=O)N1c2ccccc2CC1c1nc(C(C)C)no1 (stereo not given)	i
COc1ccc(C)cc1NC(=O)CN1C(=O)C2CC=CCC2C1=O (stereo not given)	i
O=C(NC1CCCC1)c1ccc(CSc2nc3ccncc3n2Cc2ccc(F)cc2)cc1	i
CC1(CNC(=O)NCc2ccc(F)cc2)CCOCC1	i
COCCN(C)C[C@@H]1CN(C(=O)c2cnc(SC)nc2)C[C@@H]1CO	i
C/C(=N\NC(=O)c1ccc(N(C)C)cc1)c1ccc(Br)s1	i
COC[C@@H]1CN(C(=O)c2ncccc2C)C[C@H]1C(N)=O	i
Cc1cc(C(=O)N2c3ccccc3CC2c2nc(C3CC3)no2)nn1C (stereo not given)	i
Cc1ccccc1-c1cc2c(nc1-c1ccccc1)nc(C(=O)NCCN(C)C)n2C	i
Cc1cc(C)cc(NC(=O)Cn2c(=O)oc3cc(S(=O)(=O)N4CCCC4)ccc32)c1	i
O=C(Cc1ccc2c(c1)OCO2)N1CCc2onc(-c3cccc(F)c3)c2C1	i
Cc1cc(F)ccc1-c1[nH]nc2ncc(-c3ccc([S+](C)(=O)[O-])cc3)nc12	35µM
O=C(CNC(=O)c1ccccc1F)NC1CCN(Cc2ccccc2)CC1	i
CCOc1c(Nc2ccccc2O)c(=O)c1=O	i
COc1ccc2[nH]c(=O)c(CCC(=O)N(C)CCc3ccccc3)cc2c1	28µM
O=C(COc1ccc([N+](=O)[O-])cc1)NCCc1nc2ccccc2[nH]1	i
CCOc1ccc(OCc2ccc(C(=O)Nc3cc(OC)c(OC)c(OC)c3)o2)cc1	i
O=C(NCc1nnc2ccc(-c3ccc(F)cc3)nn12)c1cc(Cl)ccc1F	25µM
O=C1NCCCCCCN(Cc2ccccc2)[C@H]2CCC[C@@H]12	8.9µM
Cn1c(-c2ccc(CN3CCc4[nH]cnc4C3C(=O)O)o2)nc2ccccc21 (stereo not given)	28.2µM
CCCNC(=O)N1c2ccccc2Sc2ccccc21	i
COc1cccc(C(C(=O)NCC2CCCO2)N(C(=O)Cn2nnc3ccccc32)c2ccccc2C(C)=O)c1OC (stereo not given)	i
